Experimental data taken from PMC7862700, “An all-to-all approach to the identification of sequence-specific readers for epigenetic DNA modifications on cytosine”.

Tests used:
Assay in all cases: DAPPL (digital affinity profiling via proximity ligation, sequencing); 10 mM Tris-HCl pH 7.5, 50 mM NaCl, 1 mM DTT, 4% glycerol, room temperature, 30 min; GST-TFs on glutathione beads, 16-mer random dsDNA library, 0.1% formaldehyde crosslink after washing; high values mean tight binding
[1] = molecular target: T1, FLI1 (Homo sapiens, UniProt Q01543 1-452); details: protein: recombinant; tags: N-terminal GST; dsDNA, one strand shown
T1 sequence: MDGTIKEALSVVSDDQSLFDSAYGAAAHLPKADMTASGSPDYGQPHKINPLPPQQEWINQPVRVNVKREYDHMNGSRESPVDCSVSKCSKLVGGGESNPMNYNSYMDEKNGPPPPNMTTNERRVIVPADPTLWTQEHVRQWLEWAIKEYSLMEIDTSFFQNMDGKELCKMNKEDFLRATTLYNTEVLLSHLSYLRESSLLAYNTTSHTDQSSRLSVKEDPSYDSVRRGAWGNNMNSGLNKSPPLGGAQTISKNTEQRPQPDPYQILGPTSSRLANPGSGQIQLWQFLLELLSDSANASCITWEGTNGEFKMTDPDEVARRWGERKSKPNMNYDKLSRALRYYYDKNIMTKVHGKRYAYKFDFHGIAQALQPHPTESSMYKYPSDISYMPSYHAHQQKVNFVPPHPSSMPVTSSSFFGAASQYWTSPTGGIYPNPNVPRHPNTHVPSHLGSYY
In short: (§1)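 A tag-only sample was pooled with DNA-barcoded human transcription factors that had been expressed in yeast as GST fusions and captured on glutathione beads. The pools were incubated for 30 min at room temperature with 200 nmole of a random double-stranded 16-mer DNA library in Tris/NaCl/DTT/glycerol buffer, then washed, crosslinked with 0.1% formaldehyde, proximity-ligated (BsaI/T4 ligase, 1 h, 37 °C), PCR-amplified and sequenced on an Illumina NextSeq500. Binding signal is each hexamer's read frequency for a factor divided by its frequency for the tag-only sample.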

[2] = molecular target: T2, ELK1 (Homo sapiens, UniProt P19419 1-428); details: protein: recombinant; tags: N-terminal GST; dsDNA, one strand shown
T2 sequence: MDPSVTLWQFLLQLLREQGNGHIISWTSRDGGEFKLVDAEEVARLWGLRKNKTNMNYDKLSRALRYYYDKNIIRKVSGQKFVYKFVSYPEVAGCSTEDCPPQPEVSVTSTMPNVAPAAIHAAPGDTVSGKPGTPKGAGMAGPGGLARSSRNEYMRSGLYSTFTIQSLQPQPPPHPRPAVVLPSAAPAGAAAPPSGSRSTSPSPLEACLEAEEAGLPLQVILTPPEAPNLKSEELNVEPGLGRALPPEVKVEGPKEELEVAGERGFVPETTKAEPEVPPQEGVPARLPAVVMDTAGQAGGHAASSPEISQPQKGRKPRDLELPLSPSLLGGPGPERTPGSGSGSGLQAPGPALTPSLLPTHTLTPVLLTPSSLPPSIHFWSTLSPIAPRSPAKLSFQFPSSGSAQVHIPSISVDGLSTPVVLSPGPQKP
In short: as §1

[3] = molecular target: T3, GABPA (Homo sapiens, UniProt Q06546 1-454); details: protein: recombinant; tags: N-terminal GST; dsDNA, one strand shown
T3 sequence: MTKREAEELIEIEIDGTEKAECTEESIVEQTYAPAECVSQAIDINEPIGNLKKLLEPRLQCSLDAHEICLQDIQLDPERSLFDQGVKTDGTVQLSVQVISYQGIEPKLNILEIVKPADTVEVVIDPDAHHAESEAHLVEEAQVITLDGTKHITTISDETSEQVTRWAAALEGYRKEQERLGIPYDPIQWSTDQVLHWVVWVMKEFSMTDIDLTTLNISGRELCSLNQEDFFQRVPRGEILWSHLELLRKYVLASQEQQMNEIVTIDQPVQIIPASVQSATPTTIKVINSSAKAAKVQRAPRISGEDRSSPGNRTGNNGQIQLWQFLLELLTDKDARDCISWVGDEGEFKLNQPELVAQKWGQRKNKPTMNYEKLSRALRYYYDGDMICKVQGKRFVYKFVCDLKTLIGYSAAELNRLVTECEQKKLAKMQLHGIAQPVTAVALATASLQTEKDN
In short: as §1

[4] = molecular target: T4, ERG (Homo sapiens, UniProt P11308 1-479); details: protein: recombinant; tags: N-terminal GST; dsDNA, one strand shown
T4 sequence: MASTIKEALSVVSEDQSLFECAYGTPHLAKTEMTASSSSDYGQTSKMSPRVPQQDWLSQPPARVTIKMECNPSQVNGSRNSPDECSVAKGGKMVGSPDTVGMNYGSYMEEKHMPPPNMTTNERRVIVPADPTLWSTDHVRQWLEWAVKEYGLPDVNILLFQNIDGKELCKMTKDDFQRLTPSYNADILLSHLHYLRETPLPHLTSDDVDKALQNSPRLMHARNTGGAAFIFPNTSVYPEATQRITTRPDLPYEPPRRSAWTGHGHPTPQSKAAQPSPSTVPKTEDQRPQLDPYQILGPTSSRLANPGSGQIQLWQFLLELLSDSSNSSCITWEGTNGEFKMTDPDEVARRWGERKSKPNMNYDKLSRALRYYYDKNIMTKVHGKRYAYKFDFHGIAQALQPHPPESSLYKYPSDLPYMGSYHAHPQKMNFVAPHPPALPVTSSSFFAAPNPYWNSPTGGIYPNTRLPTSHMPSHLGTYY
In short: as §1

[5] = molecular target: ELF1 (Homo sapiens, UniProt P32519 1-619); details: protein: recombinant; tags: N-terminal GST; dsDNA, one strand shown
In short: as §1

[6] = molecular target: T5, EHF (Homo sapiens, UniProt Q9NZC4 1-300); details: protein: recombinant; tags: N-terminal GST; dsDNA, one strand shown
T5 sequence: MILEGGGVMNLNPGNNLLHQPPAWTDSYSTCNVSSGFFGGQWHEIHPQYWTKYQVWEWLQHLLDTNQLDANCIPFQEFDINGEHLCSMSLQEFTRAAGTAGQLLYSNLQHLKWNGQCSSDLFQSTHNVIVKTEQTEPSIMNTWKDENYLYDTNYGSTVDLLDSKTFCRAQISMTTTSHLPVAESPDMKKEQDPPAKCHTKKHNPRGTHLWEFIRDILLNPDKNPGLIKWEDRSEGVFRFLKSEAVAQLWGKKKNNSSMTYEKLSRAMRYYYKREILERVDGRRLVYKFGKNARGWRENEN
In short: as §1

[7] = molecular target: SPI1 (Homo sapiens, UniProt P17947 1-270); details: protein: recombinant; tags: N-terminal GST; dsDNA, one strand shown
In short: as §1

[8] = molecular target: T6, ELK3 (Homo sapiens, UniProt P41970 1-407); details: protein: recombinant; tags: N-terminal GST; dsDNA, one strand shown
T6 sequence: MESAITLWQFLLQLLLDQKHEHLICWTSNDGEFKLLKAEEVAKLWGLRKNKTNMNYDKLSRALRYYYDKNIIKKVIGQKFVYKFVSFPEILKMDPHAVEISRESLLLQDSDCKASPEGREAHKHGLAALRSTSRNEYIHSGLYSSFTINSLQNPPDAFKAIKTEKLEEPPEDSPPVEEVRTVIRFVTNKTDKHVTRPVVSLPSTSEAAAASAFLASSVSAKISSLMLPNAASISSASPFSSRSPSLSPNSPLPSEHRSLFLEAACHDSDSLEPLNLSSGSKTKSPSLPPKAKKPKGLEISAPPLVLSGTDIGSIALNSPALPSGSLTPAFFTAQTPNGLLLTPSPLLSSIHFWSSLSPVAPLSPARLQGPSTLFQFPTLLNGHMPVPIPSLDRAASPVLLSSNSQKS
In short: as §1

[9] = molecular target: T7, FEV (Homo sapiens, UniProt Q99581 1-238); details: protein: recombinant; tags: N-terminal GST; dsDNA, one strand shown
T7 sequence: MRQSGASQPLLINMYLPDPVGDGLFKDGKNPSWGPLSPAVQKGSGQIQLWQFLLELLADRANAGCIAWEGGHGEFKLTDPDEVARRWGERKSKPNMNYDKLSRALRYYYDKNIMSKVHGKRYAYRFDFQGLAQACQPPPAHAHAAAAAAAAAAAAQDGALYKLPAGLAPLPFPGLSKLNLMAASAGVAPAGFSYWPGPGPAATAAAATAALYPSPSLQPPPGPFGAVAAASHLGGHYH
In short: as §1

[10] = molecular target: ETV5 (Homo sapiens, UniProt P41161 1-510); details: protein: recombinant; tags: N-terminal GST; dsDNA, one strand shown
In short: as §1

[11] = molecular target: HSF1 (Homo sapiens, UniProt Q00613 1-529); details: protein: recombinant; tags: N-terminal GST; chain copies: 3; dsDNA, one strand shown
In short: as §1

[12] = molecular target: T8, SPIC (Homo sapiens, UniProt Q8N5J4 1-248); details: protein: recombinant; tags: N-terminal GST; dsDNA, one strand shown
T8 sequence: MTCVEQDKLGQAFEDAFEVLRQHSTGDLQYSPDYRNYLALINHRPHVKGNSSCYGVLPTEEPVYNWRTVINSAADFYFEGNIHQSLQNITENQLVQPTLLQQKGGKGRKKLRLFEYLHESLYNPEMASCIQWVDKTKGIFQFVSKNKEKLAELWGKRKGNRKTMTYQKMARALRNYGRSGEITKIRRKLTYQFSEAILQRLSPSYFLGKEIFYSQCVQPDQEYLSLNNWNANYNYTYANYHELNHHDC
In short: as §1

[13] = molecular target: ELF4 (Homo sapiens, UniProt Q99607 1-663); details: protein: recombinant; tags: N-terminal GST; dsDNA, one strand shown
In short: as §1

[14] = molecular target: T9, ELK4 (Homo sapiens, UniProt P28324-2 1-405); details: protein: recombinant; tags: N-terminal GST; dsDNA, one strand shown
T9 sequence: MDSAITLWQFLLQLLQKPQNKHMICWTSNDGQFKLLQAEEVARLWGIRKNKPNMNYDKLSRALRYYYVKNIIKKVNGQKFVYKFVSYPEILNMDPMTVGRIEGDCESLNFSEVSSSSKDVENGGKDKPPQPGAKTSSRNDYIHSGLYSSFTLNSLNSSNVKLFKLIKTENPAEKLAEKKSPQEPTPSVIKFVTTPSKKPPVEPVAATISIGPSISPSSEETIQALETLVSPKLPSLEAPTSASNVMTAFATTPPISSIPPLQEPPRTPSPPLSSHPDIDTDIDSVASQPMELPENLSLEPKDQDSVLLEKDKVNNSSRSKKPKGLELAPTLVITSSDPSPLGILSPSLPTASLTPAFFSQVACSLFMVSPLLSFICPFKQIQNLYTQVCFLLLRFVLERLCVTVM
In short: as §1

[15] = molecular target: T10, ETV2 (Homo sapiens, UniProt O00321 1-342); details: protein: recombinant; tags: N-terminal GST; dsDNA, one strand shown
T10 sequence: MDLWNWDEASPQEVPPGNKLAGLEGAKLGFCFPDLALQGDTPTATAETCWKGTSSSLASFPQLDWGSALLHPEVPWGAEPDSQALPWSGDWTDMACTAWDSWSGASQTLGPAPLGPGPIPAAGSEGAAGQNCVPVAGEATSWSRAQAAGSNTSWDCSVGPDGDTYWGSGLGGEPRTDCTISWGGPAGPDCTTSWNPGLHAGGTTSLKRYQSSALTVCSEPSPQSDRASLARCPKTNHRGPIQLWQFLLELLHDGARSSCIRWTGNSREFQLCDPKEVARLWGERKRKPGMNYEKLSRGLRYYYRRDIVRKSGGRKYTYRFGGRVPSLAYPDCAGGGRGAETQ
In short: as §1

[16] = molecular target: T11, ELF3 (Homo sapiens, UniProt P78545 1-371); details: protein: recombinant; tags: N-terminal GST; dsDNA, one strand shown
T11 sequence: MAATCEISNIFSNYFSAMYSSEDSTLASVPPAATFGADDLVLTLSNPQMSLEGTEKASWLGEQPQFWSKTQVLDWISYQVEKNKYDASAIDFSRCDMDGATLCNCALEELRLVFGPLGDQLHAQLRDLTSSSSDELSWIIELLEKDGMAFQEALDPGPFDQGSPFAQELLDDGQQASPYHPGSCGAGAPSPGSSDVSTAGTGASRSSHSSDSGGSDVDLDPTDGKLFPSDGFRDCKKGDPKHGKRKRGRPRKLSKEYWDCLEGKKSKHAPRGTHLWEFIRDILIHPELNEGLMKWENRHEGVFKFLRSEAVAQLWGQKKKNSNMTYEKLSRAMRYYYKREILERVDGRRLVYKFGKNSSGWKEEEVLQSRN
In short: as §1

[17] = molecular target: CRX (Homo sapiens, UniProt O43186 1-299); details: protein: recombinant; tags: N-terminal GST; dsDNA, one strand shown
In short: as §1

[18] = molecular target: ETV1 (Homo sapiens, UniProt P50549 1-477); details: protein: recombinant; tags: N-terminal GST; dsDNA, one strand shown
In short: as §1

Sequence of ELF1 (P32519 whole entry): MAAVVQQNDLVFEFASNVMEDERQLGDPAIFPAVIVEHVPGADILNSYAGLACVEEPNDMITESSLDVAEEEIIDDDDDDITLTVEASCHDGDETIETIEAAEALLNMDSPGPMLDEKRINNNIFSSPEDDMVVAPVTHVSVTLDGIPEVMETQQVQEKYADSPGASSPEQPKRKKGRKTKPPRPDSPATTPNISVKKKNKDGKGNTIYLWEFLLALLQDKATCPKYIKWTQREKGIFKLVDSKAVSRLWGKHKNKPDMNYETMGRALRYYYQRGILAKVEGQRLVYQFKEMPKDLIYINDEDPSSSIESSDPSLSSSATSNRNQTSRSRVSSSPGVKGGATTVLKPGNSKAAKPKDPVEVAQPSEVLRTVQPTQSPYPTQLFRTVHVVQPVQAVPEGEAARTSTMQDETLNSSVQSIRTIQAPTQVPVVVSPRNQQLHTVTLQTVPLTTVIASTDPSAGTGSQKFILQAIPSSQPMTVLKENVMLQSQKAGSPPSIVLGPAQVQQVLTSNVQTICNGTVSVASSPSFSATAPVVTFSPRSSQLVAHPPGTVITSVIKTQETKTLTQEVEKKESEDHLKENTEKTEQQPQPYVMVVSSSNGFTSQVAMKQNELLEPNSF
Sequence of ELF4 (Q99607 whole entry): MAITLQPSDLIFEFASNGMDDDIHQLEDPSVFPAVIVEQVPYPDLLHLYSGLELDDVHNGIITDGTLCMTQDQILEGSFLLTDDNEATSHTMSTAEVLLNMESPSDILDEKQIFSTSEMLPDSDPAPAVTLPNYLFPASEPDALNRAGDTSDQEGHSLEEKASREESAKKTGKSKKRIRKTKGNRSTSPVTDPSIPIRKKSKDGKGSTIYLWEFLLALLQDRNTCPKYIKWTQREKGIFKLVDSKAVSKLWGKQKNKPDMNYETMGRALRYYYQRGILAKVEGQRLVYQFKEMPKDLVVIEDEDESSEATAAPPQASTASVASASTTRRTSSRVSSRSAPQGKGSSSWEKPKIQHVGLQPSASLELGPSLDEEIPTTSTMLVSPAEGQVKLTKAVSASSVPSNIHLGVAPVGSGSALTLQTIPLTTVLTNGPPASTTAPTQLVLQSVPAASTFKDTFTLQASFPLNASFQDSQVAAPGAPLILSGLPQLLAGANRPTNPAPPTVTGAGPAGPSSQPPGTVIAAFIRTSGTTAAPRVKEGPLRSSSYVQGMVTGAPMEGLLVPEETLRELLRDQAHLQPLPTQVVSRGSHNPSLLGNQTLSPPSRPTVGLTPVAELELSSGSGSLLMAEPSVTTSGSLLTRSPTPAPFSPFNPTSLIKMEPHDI
Sequence of HSF1 (Q00613 whole entry): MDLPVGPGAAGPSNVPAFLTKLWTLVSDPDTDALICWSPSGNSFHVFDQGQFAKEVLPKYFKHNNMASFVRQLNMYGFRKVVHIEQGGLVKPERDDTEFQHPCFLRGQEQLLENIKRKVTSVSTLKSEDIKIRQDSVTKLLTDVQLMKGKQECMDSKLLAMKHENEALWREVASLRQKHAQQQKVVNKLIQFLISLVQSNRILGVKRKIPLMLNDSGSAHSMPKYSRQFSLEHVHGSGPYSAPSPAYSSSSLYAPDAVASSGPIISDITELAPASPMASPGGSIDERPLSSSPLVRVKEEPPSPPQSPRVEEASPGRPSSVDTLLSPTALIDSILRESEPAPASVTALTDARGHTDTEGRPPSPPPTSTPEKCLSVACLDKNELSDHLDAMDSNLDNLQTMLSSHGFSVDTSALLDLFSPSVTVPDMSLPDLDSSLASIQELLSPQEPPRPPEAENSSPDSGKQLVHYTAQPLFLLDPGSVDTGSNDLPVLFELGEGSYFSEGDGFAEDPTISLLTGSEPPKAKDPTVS
Sequence of ETV5 (P41161 whole entry): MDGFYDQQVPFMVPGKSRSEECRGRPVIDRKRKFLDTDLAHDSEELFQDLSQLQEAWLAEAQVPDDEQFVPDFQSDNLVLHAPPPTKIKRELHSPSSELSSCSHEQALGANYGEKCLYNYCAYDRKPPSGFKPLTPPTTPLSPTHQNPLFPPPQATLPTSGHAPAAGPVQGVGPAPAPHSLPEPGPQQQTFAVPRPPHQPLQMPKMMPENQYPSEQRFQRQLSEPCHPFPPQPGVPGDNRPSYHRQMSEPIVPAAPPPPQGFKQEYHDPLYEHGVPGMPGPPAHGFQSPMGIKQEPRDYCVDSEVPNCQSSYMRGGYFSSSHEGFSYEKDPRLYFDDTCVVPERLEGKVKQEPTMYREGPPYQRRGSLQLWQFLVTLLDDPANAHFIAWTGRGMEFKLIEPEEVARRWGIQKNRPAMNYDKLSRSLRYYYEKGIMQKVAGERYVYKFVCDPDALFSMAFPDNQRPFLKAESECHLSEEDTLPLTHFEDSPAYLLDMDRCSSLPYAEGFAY
Sequence of CRX (O43186 whole entry): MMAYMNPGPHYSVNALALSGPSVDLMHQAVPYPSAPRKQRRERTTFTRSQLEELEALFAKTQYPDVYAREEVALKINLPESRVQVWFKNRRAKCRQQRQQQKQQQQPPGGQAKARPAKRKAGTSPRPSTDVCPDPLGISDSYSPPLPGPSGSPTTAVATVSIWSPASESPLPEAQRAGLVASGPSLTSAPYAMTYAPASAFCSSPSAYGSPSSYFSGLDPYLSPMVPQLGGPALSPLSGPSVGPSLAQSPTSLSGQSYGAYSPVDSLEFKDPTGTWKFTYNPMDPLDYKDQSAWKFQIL
Sequence of ETV1 (P50549 whole entry): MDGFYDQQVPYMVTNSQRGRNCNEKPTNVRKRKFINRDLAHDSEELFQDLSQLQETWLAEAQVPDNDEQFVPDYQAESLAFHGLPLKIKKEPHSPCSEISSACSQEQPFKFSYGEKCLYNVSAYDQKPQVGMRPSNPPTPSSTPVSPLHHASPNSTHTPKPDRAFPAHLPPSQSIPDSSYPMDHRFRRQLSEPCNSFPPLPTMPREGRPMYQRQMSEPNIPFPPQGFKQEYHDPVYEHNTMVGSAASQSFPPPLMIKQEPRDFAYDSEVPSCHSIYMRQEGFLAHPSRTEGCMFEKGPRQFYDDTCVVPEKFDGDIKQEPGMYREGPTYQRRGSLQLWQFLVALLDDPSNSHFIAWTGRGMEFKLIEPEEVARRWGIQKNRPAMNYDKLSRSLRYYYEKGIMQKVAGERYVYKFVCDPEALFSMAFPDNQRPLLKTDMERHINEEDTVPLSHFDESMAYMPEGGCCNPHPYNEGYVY

ACGTAA
binding signal [1]: 1.07 fold enrichment (6-mer frequency, TF over GST control)
binding signal [2]: 1.2 fold enrichment (6-mer frequency, TF over GST control)
binding signal [3]: 1.17 fold enrichment (6-mer frequency, TF over GST control)
binding signal [4]: 1.03 fold enrichment (6-mer frequency, TF over GST control)
binding signal [5]: 1.07 fold enrichment (6-mer frequency, TF over GST control)
binding signal [6]: 1.04 fold enrichment (6-mer frequency, TF over GST control)
binding signal [7]: 1.05 fold enrichment (6-mer frequency, TF over GST control)
binding signal [8]: 1.15 fold enrichment (6-mer frequency, TF over GST control)
binding signal [9]: 1.07 fold enrichment (6-mer frequency, TF over GST control)
binding signal [10]: 1.16 fold enrichment (6-mer frequency, TF over GST control)
binding signal [11]: 1.17 fold enrichment (6-mer frequency, TF over GST control)
binding signal [12]: 1.12 fold enrichment (6-mer frequency, TF over GST control)
binding signal [13]: 1.14 fold enrichment (6-mer frequency, TF over GST control)
binding signal [14]: 1.12 fold enrichment (6-mer frequency, TF over GST control)
binding signal [15]: 1.12 fold enrichment (6-mer frequency, TF over GST control)
binding signal [16]: 1.07 fold enrichment (6-mer frequency, TF over GST control)
binding signal [17]: 1.27 fold enrichment (6-mer frequency, TF over GST control)
binding signal [18]: 1.12 fold enrichment (6-mer frequency, TF over GST control)
